This passage reports potency estimated from few doses results from PMC11062922 (Nature Chemical Biology, 2023).

Set-up in all cases: species or system human, MV4-11 + K-562 + COLO205 + SK-N-BE2 + OVCAR-8
For one assay, the system named is ADCK1. Particulars: read-out: apparent Kd; compound concentrations: 100 nM and 1000 nM (sheet 'Samples'), CATDS: 3.00594248157054E-2; n = 1.
The subject of a further assay is ADRBK1. As to conditions: read-out: apparent Kd; compound concentrations: 100 nM and 1000 nM (sheet 'Samples'), CATDS: 2.4838233603700199E-2; n = 1.
In a further assay the test system is AKT1. As to conditions: read-out: apparent Kd; compound concentrations: 100 nM and 1000 nM (sheet 'Samples'), CATDS: 2.84891592844819E-2; n = 1.
For a further assay, the system named is AKT2. As to conditions: read-out: apparent Kd; compound concentrations: 100 nM and 1000 nM (sheet 'Samples'), CATDS: 2.9280872528565802E-2; n = 1.
For the next assay, the system named is CDK16. Particulars: read-out: apparent Kd; compound concentrations: 100 nM and 1000 nM (sheet 'Samples'), CATDS: 6.3577465529015803E-2; n = 1.
For a further assay, the system named is CDK17. As to conditions: read-out: apparent Kd; compound concentrations: 100 nM and 1000 nM (sheet 'Samples'), CATDS: 3.37360280865171E-2; n = 1.
In a further assay the test system is CDK1. Particulars: read-out: apparent Kd; compound concentrations: 100 nM and 1000 nM (sheet 'Samples'), CATDS: 2.7245131481605699E-2; n = 1.
For a further assay, the system named is CDK2. As to conditions: read-out: apparent Kd; compound concentrations: 100 nM and 1000 nM (sheet 'Samples'), CATDS: 4.36970242470427E-2; n = 1.
In a further assay the test system is CDK6. As to conditions: read-out: apparent Kd; compound concentrations: 100 nM and 1000 nM (sheet 'Samples'), CATDS: 3.4671115454836803E-2; n = 1.
In another assay the test system is CDK9. Particulars: read-out: apparent Kd; compound concentrations: 100 nM and 1000 nM (sheet 'Samples'), CATDS: 2.7346087342078398E-2; n = 1.
The subject of another assay is CDKL5. As to conditions: read-out: apparent Kd; compound concentrations: 100 nM and 1000 nM (sheet 'Samples'), CATDS: 8.0435969039111696E-2; n = 1.
The subject of the next assay is CLK1. As to conditions: read-out: apparent Kd; compound concentrations: 100 nM and 1000 nM (sheet 'Samples'), CATDS: 3.0051387692213001E-2; n = 1.
Another assay relates to CLK2. As to conditions: read-out: apparent Kd; compound concentrations: 100 nM and 1000 nM (sheet 'Samples'), CATDS: 4.01054923107644E-2; n = 1.
For another assay, the system named is CLK4. As to conditions: read-out: apparent Kd; compound concentrations: 100 nM and 1000 nM (sheet 'Samples'), CATDS: 3.8689764998843801E-2; n = 1.
The next assay deals with DYRK1A. As to conditions: read-out: apparent Kd; compound concentrations: 100 nM and 1000 nM (sheet 'Samples'), CATDS: 7.8363262326560101E-2; n = 1.
A further assay has as its system GSK3A. As to conditions: read-out: apparent Kd; compound concentrations: 100 nM and 1000 nM (sheet 'Samples'), CATDS: 0.62281927903821299; n = 1.
The next assay has as its system GSK3B. As to conditions: read-out: apparent Kd; compound concentrations: 100 nM and 1000 nM (sheet 'Samples'), CATDS: 0.401572679379325; n = 1.
The next assay deals with ICK. As to conditions: read-out: apparent Kd; compound concentrations: 100 nM and 1000 nM (sheet 'Samples'), CATDS: 0.15504301579156199; n = 1.
A further assay deals with MAP2K1. Particulars: read-out: apparent Kd; compound concentrations: 100 nM and 1000 nM (sheet 'Samples'), CATDS: 2.5511986591555801E-2; n = 1.
The next assay relates to MAP2K2. As to conditions: read-out: apparent Kd; compound concentrations: 100 nM and 1000 nM (sheet 'Samples'), CATDS: 2.5311950645342699E-2; n = 1.
The test system of the next assay is MAPK7. As to conditions: read-out: apparent Kd; compound concentrations: 100 nM and 1000 nM (sheet 'Samples'), CATDS: 2.4862770710026599E-2; n = 1.
Another assay has as its system NQO1. As to conditions: read-out: apparent Kd; compound concentrations: 100 nM and 1000 nM (sheet 'Samples'), CATDS: 3.3718961414702597E-2; n = 1.
Another assay relates to PIM1. Particulars: read-out: apparent Kd; compound concentrations: 100 nM and 1000 nM (sheet 'Samples'), CATDS: 3.8297140879790803E-2; n = 1.
The test system of a further assay is PIM2. Particulars: read-out: apparent Kd; compound concentrations: 100 nM and 1000 nM (sheet 'Samples'), CATDS: 4.1089094062549299E-2; n = 1.
A further assay concerns PRKACG. As to conditions: read-out: apparent Kd; compound concentrations: 100 nM and 1000 nM (sheet 'Samples'), CATDS: 4.2614442075595102E-2; n = 1.
In the next assay the test system is PYGL. As to conditions: read-out: apparent Kd; compound concentrations: 100 nM and 1000 nM (sheet 'Samples'), CATDS: 2.55419672432197E-2; n = 1.
The test system of another assay is RIOK2. Particulars: read-out: apparent Kd; compound concentrations: 100 nM and 1000 nM (sheet 'Samples'), CATDS: 2.90661770930771E-2; n = 1.
Another assay relates to ACVR1B. As to conditions: read-out: apparent Kd; compound concentrations:100 nM and 1000 nM (sheet 'Samples'); n = 1.
A further assay relates to NQO2. Particulars: read-out: apparent Kd; compound concentrations:100 nM and 1000 nM (sheet 'Samples'); n = 1.
In the next assay the test system is RIPK2. As to conditions: read-out: apparent Kd; compound concentrations:100 nM and 1000 nM (sheet 'Samples'); n = 1.
For the next assay, the system named is TESK2. As to conditions: read-out: apparent Kd; compound concentrations:100 nM and 1000 nM (sheet 'Samples'); n = 1.
For a further assay, the system named is TGFBR1. Particulars: read-out: apparent Kd; compound concentrations:100 nM and 1000 nM (sheet 'Samples'); n = 1.
Another assay deals with TGFBR2. Particulars: read-out: apparent Kd; compound concentrations:100 nM and 1000 nM (sheet 'Samples'); n = 1.
The next assay deals with ACVR2B. Particulars: read-out: apparent Kd; compound concentrations: 100 nM and 1000 nM (sheet 'Samples'), CATDS: 0.10934684571165; n = 1.
Another assay has as its system DCTPP1. As to conditions: read-out: apparent Kd; compound concentrations: 100 nM and 1000 nM (sheet 'Samples'), CATDS: 0.10861575043791701; n = 1.
In a further assay the test system is EGFR. As to conditions: read-out: apparent Kd; compound concentrations: 100 nM and 1000 nM (sheet 'Samples'), CATDS: 0.49201381458362498; n = 1.
The next assay has as its system EPHA5. Particulars: read-out: apparent Kd; compound concentrations: 100 nM and 1000 nM (sheet 'Samples'), CATDS: 0.108805216819128; n = 1.
In another assay the test system is EPHB4. Particulars: read-out: apparent Kd; compound concentrations: 100 nM and 1000 nM (sheet 'Samples'), CATDS: 0.19010178021007501; n = 1.
The next assay deals with PRKD1. As to conditions: read-out: apparent Kd; compound concentrations: 100 nM and 1000 nM (sheet 'Samples'), CATDS: 0.12094331971113; n = 1.
For another assay, the system named is RET. Particulars: read-out: apparent Kd; compound concentrations: 100 nM and 1000 nM (sheet 'Samples'), CATDS: 0.16960231572365; n = 1.

With `O=C(Nc1n[nH]c2nnc(-c3cccnc3)cc12)C1CC1.O=C(O)C(F)(F)F` [SB-675259-M], the potency estimated from few doses in the assay with ADCK1 is 1030 nM; with ADRBK1 it was 2130 nM; with AKT1 it was 1240 nM; with AKT2 it was 1130 nM; in the assay with CDK16, 151 nM; in the assay with CDK17, 726 nM. Also, the potency estimated from few doses was 1460 nM in the assay on CDK1; 366 nM in the assay with CDK2; 671 nM in the assay on CDK6; 1440 nM in the assay on CDK9; 87 nM in the assay with CDKL5; 1030 nM with CLK1. For the same compound, the potency estimated from few doses in the assay with CLK2 is 454 nM; in the assay on CLK4, 498 nM; in the assay on DYRK1A, 92.6 nM; in the assay with GSK3A it was 0.113 nM; with GSK3B, 0.279 nM; with ICK, 14.7 nM. Also, the potency estimated from few doses in the assay on MAP2K1 was 1890 nM; with MAP2K2 it was 1960 nM; in the assay with MAPK7 it was 2120 nM; in the assay with NQO1, 727 nM; in the assay with PIM1, 512 nM; with PIM2 it was 426 nM. Further, the potency estimated from few doses is 389 nM with PRKACG, 1880 nM in the assay with PYGL and 1160 nM in the assay with RIOK2.

Turning to `Cl.c1ccc(-c2n[nH]cc2-c2ccnc(-c3ccc(CN4CCOCC4)cc3)c2)nc1` [GW776245A], the potency estimated from few doses in the assay with ACVR1B was 335 nM; in the assay with NQO2, 243 nM; in the assay on RIPK2, 1080 nM; in the assay on TESK2, 1580 nM; in the assay on TGFBR1, 51.8 nM; in the assay on TGFBR2, 1230 nM.

With `COc1cc2ncnc(Nc3cccc(Cl)c3F)c2cc1O[C@H]1CC[C@@]2(CC1)NCCNC2=O` [BI00113608], the potency estimated from few doses with ACVR2B is 1660 nM; with DCTPP1, 1700 nM; in the assay with EGFR it was 85.3 nM; with EPHA5, 1690 nM; in the assay with EPHB4 it was 421 nM; in the assay on PRKD1, 1220 nM. Further, the potency estimated from few doses in the assay on RET is 534 nM.
